The results in this text go back to the supplement of paper PMC12632987.

Sequences and labels used below:
T1: USP38, Q8NB14
T1 chain: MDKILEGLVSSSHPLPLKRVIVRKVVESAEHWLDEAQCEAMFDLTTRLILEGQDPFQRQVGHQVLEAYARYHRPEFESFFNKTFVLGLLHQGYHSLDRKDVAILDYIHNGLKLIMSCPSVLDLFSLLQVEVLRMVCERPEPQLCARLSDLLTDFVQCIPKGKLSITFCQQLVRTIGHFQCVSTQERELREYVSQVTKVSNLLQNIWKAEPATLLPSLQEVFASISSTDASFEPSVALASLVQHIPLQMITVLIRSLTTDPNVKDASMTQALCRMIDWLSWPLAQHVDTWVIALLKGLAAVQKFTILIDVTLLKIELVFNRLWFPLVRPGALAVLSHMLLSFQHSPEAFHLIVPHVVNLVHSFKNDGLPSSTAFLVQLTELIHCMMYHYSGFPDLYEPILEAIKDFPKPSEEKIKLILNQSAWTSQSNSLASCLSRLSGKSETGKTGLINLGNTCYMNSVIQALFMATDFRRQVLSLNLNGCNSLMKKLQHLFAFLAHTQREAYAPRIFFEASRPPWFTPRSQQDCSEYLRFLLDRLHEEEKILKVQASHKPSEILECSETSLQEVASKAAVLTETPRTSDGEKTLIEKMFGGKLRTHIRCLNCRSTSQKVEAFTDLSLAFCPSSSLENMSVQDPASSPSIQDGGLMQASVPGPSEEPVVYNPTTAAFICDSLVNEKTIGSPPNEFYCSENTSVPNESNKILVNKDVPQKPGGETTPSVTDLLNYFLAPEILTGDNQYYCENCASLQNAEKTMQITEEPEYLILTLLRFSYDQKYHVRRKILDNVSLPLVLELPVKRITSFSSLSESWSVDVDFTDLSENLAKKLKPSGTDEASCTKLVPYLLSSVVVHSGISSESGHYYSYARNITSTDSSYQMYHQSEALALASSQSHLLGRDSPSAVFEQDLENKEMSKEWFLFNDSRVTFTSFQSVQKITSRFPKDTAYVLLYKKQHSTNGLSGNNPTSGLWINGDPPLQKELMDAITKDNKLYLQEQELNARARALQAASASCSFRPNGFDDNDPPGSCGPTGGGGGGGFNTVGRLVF

B1: usp_38_diff_out_18_14_329 (protein)
chain: SEELREAILSNLKSLKKEVEKVTERTLKVLEKLKDDPESAKSLIDTRKQALDGVIKYAEEVEKEAEAAGDEETAKAAKELKKAAKEAKAKLEEAEKKLKE
B2: usp_38_diff_out_18_28_361 (protein)
chain: MEEERRELEEELRRLEEELERLITEATEAITRALTAHPDDEEVWKLVDELWDALGKAAAAINEARELLREGGPLEEVKAKLDEARKYLKEAKKLLEELKK
B3: usp_38_diff_out_18_28_362 (protein)
chain: AAAERARLEARLRALGARLDALITDATAAVTAALTAHPDDAAVWALVDALWDALGKAAAAVNEARELLRAGGPAEEVERALEAAEAALAEAQALLAQLRA
B4: usp_38_diff_out_18_14_339 (protein)
chain: SSELAEAELSNLKSLTEEVKKVTERTEKIIEKLKDDPESAKSLLETRRQAYEGVIKYADEVLKRAEEEGYEELAKAAKELRDEAEKALERLEKLEKELEK
B5: usp_38_diff_out_18_14_357 (protein)
chain: SEAELEAQREYLEAFLEAAEIVNEEAERIIEREREKRILSADRLALMLGGLRALAEEAEEKLREARELGFEELAERLEEALERLEENAERFEALLAERRA
B6: usp_38_diff_out_18_14_340 (protein)
chain: SDELAKATLANLKTLTEEVKKVTERTEKIIKKLADDPEAAKSLLDTRKQAYQGVITYAKEVAEEAKAAGYKELLAAAEELKKAAEEALKTLEKLEKELKA
B7: usp_38_diff_out_18_14_334 (protein)
chain: AAELRAATKANLKTLTAEVKENTERTLRIVDKLKDDPESALSLLDTRIQALKGVAKYAQEVKKEAEEAGDAELKAAAEALLKAAKAAIEELEKRRKELKE
B8: usp_38_diff_out_18_14_343 (protein)
chain: SEELAEAELANLKSLKEEVKRVTERTKKIIEKLKDDPEAALSLLDTRIQAYKGVIKYAEEVLKEAKKAGYEELAKAAEELKKAAEEALKELERLRKELEA
B9: usp_38_diff_out_18_14_336 (protein)
chain: SEELRKAEIENLKTLLKEVKKDTERTIKIVEKLKDDKDSATSLLETRIQAYEGVIKYAEELKERAKKEGDKELIAAAEELIKAAKEAKEKLKELLKKLKA
B10: usp_38_diff_out_18_14_333 (protein)
chain: SSELEEQLISNFKSLTEEVKRDTERTLEIVEKLKDDPDAALALLDTRIQALEGVAKYAKEVKKEAEENGNEELKAAAEELLKAAEEAIKKLKEKRKELKA
B11: usp_38_diff_out_18_14_352 (protein)
chain: EEELREQLLSNLRSLTEEVRRNTERLKRIVEKLRDDPESALALLETRRQALEGVIRYAREVLREARERGWEELAEAAEELIRAAEEALEEAKRLEEELKK
B12: usp_38_diff_out_18_14_337 (protein)
chain: SEELRQQLLENLKSLTEEVKKEKERTLKIIEKLKDDPESALSLLDTRIQALDGVIKYAKEVAKEAKEEGDKELLEAAEKLIKEAEKAKKELEKKRAELKA
B13: usp_38_diff_out_18_28_363 (protein)
chain: EEERRRRLEAELEALRARLDALITEATAAITEALTAHPDDEEVWRLVDELLDALGRAAAALEEARRLLREGGPLEEVERLLREAERELERAERLLEELKA
B14: usp_38_diff_out_18_14_330 (protein)
chain: SEELRKAKLSNLKSLKAEVEEVTARTLRVVERLRGDPESARALLDTRIQALDGVIKYAEEVAKEAKAAGDEELAKAAEELKEAARAARARLEAAAAALAA
B15: usp_38_diff_out_18_159_358 (protein)
chain: DAELLHQLNLELLKAHLKSWAENAEKKAKKTKTEVAKKVAELAKKALELFEKDPNSKEALKEILELAKEALELIKSDPSFNDRDKTSAAGLVVLAQEVLA
B16: usp_38_diff_out_18_14_345 (protein)
chain: GEELEEQIKANLELLTKEVKENTERLVKILEKLKDDPESALSLIDTRLQALNGVKAYAEEELKRAKERGNEELKKAAEELIKAAEEAIKTLEELRKKLKA
B17: usp_38_diff_out_18_159_359 (protein)
chain: DEELLAELDKEILRDYSTSLAEEAKEKAKKAKDPEVKKLWAEVAKTAKYAAENLDNPEALAQAAKELTALTEELKKKGALNDREELQLQGLITLLNRVAA
B18: usp_38_diff_out_18_14_356 (protein)
chain: SEEEREATRLFIEARLAAAELVNADADKIIAYEKKHKNRSADTIEMMRGGLAAMAAELEEDLKLAKELGDEELAARLAAAQAELKARAAEFDALLAEKKA
B19: usp_38_diff_out_18_14_354 (protein)
chain: SEELREQTLSNLETLTADVEANTARLRRVVAALKDDPASARALLETRAQAMEGVIEYAERLEREAEEEGDEELLEAARRLRATAEAALAEIQALLAELDA
B20: usp_38_diff_out_18_14_331 (protein)
chain: SEELRKAKLDNLKLLTKEVKEDTERTLRILERLRGDPEAARSLIDTRIQALEGVIKYAEEVKKEAEEAGDEELAKAAEELKKAAEEAKRRLEEARRRLEA
B21: usp_38_diff_out_18_14_332 (protein)
chain: SEELTEQIISNLEKLTKDVKENTARTLKIVEKLKDDPESALSLLDTRIQALKGVEKYAKEVLEEAKKEGNKKLEEAAEKLLKEAKAAIKTLEEKRAALKA
B22: usp_38_diff_out_18_14_351 (protein)
chain: EEELREQLLSNLKSLTKEVKENTERTKKIVEKLKDDPESASSLLDTRIQALEGVIKYAEEVLREAKEKGWEELAEAAKELIKEAKKAKEELKKLKEALKA
B23: usp_38_diff_out_18_14_353 (protein)
chain: SEELREQLLSNLKTLKEEVRENRERTKRIVARLRDDPESARSLLESRIQAFKGVIKFAEELEKEAKEEGDEELLAAAKELKKEAEEALKELEALLAELDA
B24: usp_38_diff_out_18_14_344 (protein)
chain: SEELRKATKSNLESLKKDVKEVTERTKKIVAKLKDDPESALSLLETRIQALEGVIKYAEETLKEAEEEGDEELKKAAEELKKEAEEAKAEFEALLAALKA
B25: usp_38_diff_out_18_14_348 (protein)
chain: SEELYEQELSNLKSLTEEVKKNTERLKKIVEKLKDDPESALSLLETREQALKGVIKYAEEVAKEAKKEGREELLKAAEELIKAAKEALAEAKKLREELLA
B26: usp_38_diff_out_18_14_350 (protein)
chain: SEELEKQKLSNLKSLKEEVKKNTERLKKIVEKLKDDPESALSLLDTRIQALEGVIKYAEEVLKEAEEKGWEELAKAAKELIKEAEKAKKEAKELKKKLLE
B27: usp_38_diff_out_18_14_335 (protein)
chain: SEELTAATLANVKTLLEDVKKVTERTKKIVAKLKDDPESATSLLESRIQAYEGVIKYAEETLEEAKKAGDKELAAAAKELIKAAKEAKEEFEKLLAELKA
B28: usp_38_diff_out_18_28_360 (protein)
chain: MEERREELEKRLKELKAELDKLITEATAAITEALEAHPDDEEVWALVDKLWDALGKAAAAINEARELLREGGDLEEVEKLLKEAEKHLKKAKELLAELKA
B29: usp_38_diff_out_18_14_349 (protein)
chain: SEELREQTLSNLKSLKKEVEEVTERTERIVEKLRGDPEAARALLDTRIQALEGVIKYAEEVLKEAEEEGWEEVAKAAKELIEAAKEAKKRAEELRKELEE
B30: usp_38_diff_out_18_14_346 (protein)
chain: DEELAKQLKEQFESLTKEVEENTKRLKEIVEKLKDDPESALSLLETRIQALEGVIKYAEEEKKRAKAAGFEELAAAAEKLIKAAKAAKEEAEKLKKELKA
B31: usp_38_diff_out_18_14_341 (protein)
chain: SAELAAATLANLKSLTAEVKEVTARTEKIVEKLKDDPEAALSLLDTRKQAYEGVITYAEEVAKEAKAAGDAELEAAAKELKKAAEEALAKMEKLRAELKA
B32: usp_38_diff_out_18_14_347 (protein)
chain: EEELAEQLKSNFESLTKEVEENTKRTKKIIEKLKDDKESAISLLETRIQALDGVITYAKEEKKEAEEKGFEELKAAAEKLIDAATKAKEELEKLLKELKK

The assay concerns the target T1, USP38, Q8NB14. The assay is described as follows: median log2 fold change of GCK-ALFA target abundance (FLAG IP / Myc IP barcode read proportion) (log2 ratio); each designed protein is fused to an ALFA-tag nanobody in HEK293 cells to bring the named protein to FLAG-tagged glucokinase (GCK); Myc marks an untargeted standard; higher = target protein stabilised (more abundant). The following applies: target protein: 3xFLAG-MCP-GCK-ALFA reporter; HEK293 landing pad (RPLP). In a few lines:
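HEK293 landing-pad cells received a recombined binder library fused to the ALFA nanobody and were induced with 2 μg mL^−1 doxycycline, then transfected with a plasmid encoding a FLAG-tagged target and a Myc-tagged standard. Lysates were collected after 48 h for anti-FLAG and anti-Myc immunoprecipitation, and the circular RNA barcodes were reverse transcribed, amplified and sequenced. Target abundance for each binder is the median log2 ratio of FLAG to Myc barcode read proportions. Barcodes had to reach a proportion of at least 10^−7 in both replicates, each binder needed at least 3 barcodes per replicate, a pseudocount of 10^−6 was applied, and the two replicates were pooled.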
Turning to B1, the “median log2 fold change” value was -0.556.
Consider B2, for which the “median log2 fold change” value was found to be 0.017.
Take B3: the “median log2 fold change” value is -0.0207.
Take B4: the “median log2 fold change” value was 0.0814.
Consider B5, for which the “median log2 fold change” value was -0.477.
Regarding B6, the “median log2 fold change” value is -0.499.
Turning to B7, the “median log2 fold change” value turned out to be 0.0876.
Regarding B8, the “median log2 fold change” value is -0.329.
As for B9, the figure is -0.177.
As for B10, the “median log2 fold change” value is -0.013.
As for B11, the figure is -0.239; as for B12, 0.0476.
The result for B13 reads -0.0876; that for B14, 0.0025.
With B15, the “median log2 fold change” value was determined as 0.093.
In the case of B16, the “median log2 fold change” value was -0.0272.
Take B17: the “median log2 fold change” value was 0.289.
On to B18, for which the “median log2 fold change” value is -0.0299.
In the case of B19, the “median log2 fold change” value was -0.0379.
Take B20: the “median log2 fold change” value was determined as 0.193.
As for B21, the “median log2 fold change” value was determined as 0.139.
As for B22, the “median log2 fold change” value is -0.345.
For B23, the “median log2 fold change” value was -0.0535.
As for B24, the figure is 0.232; as for B25, -0.156; as for B26, -0.185.
Regarding B27, the “median log2 fold change” value was -0.351.
The result for B28 reads 0.282.
On to B29, for which the “median log2 fold change” value was -0.113.
Turning to B30, the “median log2 fold change” value is -0.0584.
As for B31, the figure is 0.0312.
As for B32, the figure is 0.152.
